Screens deposited in PubChem by National Center for Advancing Translational Sciences (NCATS).
HT1080NT lethal: kills 2HG-producing HT-1080-NT fibrosarcoma cells; HT-1080-NT fibrosarcoma viability, CellTiter-Glo ATP luminescence, 48 h; Potency, µM (top dose mostly 46.1 µM), for the others: top-dose activity, negative = less viability, usual class: cytotoxic; 360,000 tested, 1.6% active; AID 686970;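 note: NT is the 2HG producing partner of a matched IDH1 knockdown line; potency is the fitted concentration of half-maximal effect; 0% = DMSO-treated cells and -100% = media-only wells without cells; nearly all actives have a fitted effect of over 55% in size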
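Viability by CellTiter-Glo luminescence after 48 h compound exposure at 37C of HT-1080-NT cells (750/well, RPMI, 5% FBS). % activity scaled between DMSO wells and medium-only wells, then curve-fitted and categorized by curve class.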
TDP1 cell CPT: growth inhibition of DT40 Tdp1-/-;hTDP1 cells with camptothecin (screen for TDP1 inhibitors); AID 686979; Potency, µM (highest dose often 46.2 µM), inactives show at the top dose activity change, negative = growth inhibition, actives largely listed as inhibitors; chicken DT40 Tdp1-/-;hTDP1 cells + 20 nM CPT, ATP luminescence, 48 h; 420,000 tested, 12% active; note: potency is the fitted concentration of half-maximal effect; nearly all actives have a fitted effect of over 55% in size
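Cell growth measured by CellTiter-Glo luminescence after a minimum 48 h, 37 C compound exposure with 20 nM CPT in Tdp1-knockout DT40 cells stably expressing hTDP1, seeded 400/well; qHTS titration format.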
IL-1B inflam inh: inhibitors of inflammasome signaling (IL-1 beta secretion). THP-1 LPS/ATP IL-1B secretion, AlphaLISA, 16 h; stronger effect = lower value. AID 743279. 360,000 tested, 4.7% active. activity change, % at 57.5 µM; in the data active = activity change below about -50%; inconclusive = mostly about -30% to -49%
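THP-1 cells pretreated 1 hr with compounds (up to 57.5 uM final), then stimulated with LPS (250 ng/mL final) plus ATP (1.25 mM final); secreted IL-1B measured by AlphaLISA after 16 hr, decreased signal indicating inhibition.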
HT1080 IDH1KD tx: toxicity to HT-1080 IDH1 knockdown cells (counter line) | HT-1080 IDH1 knockdown viability, ATP luminescence, 48 h | Potency, µM (top dose mostly 46.1 µM), without a hit: at the top dose activity, negative = toxicity, hits mostly cytotoxic | 360,000 tested, 2% active | AID 686971;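 note: potency is the fitted concentration of half-maximal effect; 0% = DMSO wells and -100% = cell-free medium wells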
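In this qHTS, HT-1080 cells depleted of IDH1 are exposed for 48 h at 37 °C to compound titrations. Toxicity is scored from CellTiter-Glo luminescence, with DMSO as full viability and medium alone as none.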
ELG1 repair inh: blocks ELG1-dependent DNA repair in HEK293T cells | Potency, µM (highest dose often 46.1 µM), for the others: at the top dose activity change, negative = inhibition, hits mostly inhibitors | 330,000 tested, 2.3% active | HEK293T ELG1-luciferase reporter, luminescence, 16 h; DNA damage induced by 5-fluorouridine; note: potency is the fitted concentration of half-maximal effect; nearly all actives have a fitted effect of over 55% in size
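Overnight (16 hr) co-exposure of 2,000 cells/well to 5-fluorouridine and compound at 37 °C preceded detection. Luciferase was quantified via ONE-Glo luminescence; loss of signal denotes inhibition.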
TDP1 cell noCPT: qHTS for Inhibitors of human tyrosyl-DNA phosphodiesterase 1 (TDP1): qHTS in cells in absence of CPT; DT40 Tdp1-/- hTDP1 cells, no CPT, ATP luminescence, 48 h; AID 686978, 2013; 420,000 tested, 15% active; Potency, µM (series often up to 46.2 µM), inactives show at the highest dose activity change, negative = growth inhibition, most hits filed as inhibitors; note: potency is the fitted concentration of half-maximal effect; nearly all actives have a fitted effect of over 55% in size
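Camptothecin absent (DMSO only). Human TDP1-complemented DT40 knockout cells, 400 cells/well, 37 °C for minimum 48 hr; ATP measured via CellTiter-Glo, 30 min dark incubation, luminescence.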
Numbers without * were called inactive; i = inactive; ? = inconclusive; . = not tested or not shown. Only some compounds are listed: those with a hit (about 19% of all), similar ones and a draw of the others. Unless noted, calls come from the whole dose curve; as a rule, active = well fitted curve in the direction sought with a large enough effect; inconclusive = small, poorly fitted or top-dose-only effect, or another doubt; inactive = no such curve, though single readings can be large; an effect the other way counts as inactive or inconclusive. Unless noted, % is set by controls: 0 for no effect and ±100 for the full control effect.

SMILES	HT1080NT lethal	TDP1 cell CPT	IL-1B inflam inh	HT1080 IDH1KD tx	ELG1 repair inh	TDP1 cell noCPT
COc1ccc(CCNC(=O)C(=O)c2cn(CC(=O)N3CCCC3)c3ccccc23)cc1	-3.9%	-12.7%	-8.5	0.7%	.	20.6µM*
O=C1c2ccccc2-c2cc(Br)ccc2NC1O (centres undefined)	0.1%	-20.0%	0.9	-13.6%	.	?
Cc1cccc(-c2oc3ccc(-c4ccc5c(c4)OCO5)cc3c2/C=C/c2ccc(N)cc2)c1	?	8.8%	23.3	0.0%	8.9%	-10.5%
CCOC(=O)C1=CCC(c2ccc(CC)cc2)N(S(=O)(=O)c2ccc(C)cc2)C1 (centres undefined)	-23.1%	23.1µM*	47.4	?	.	9.2µM*
CSCCC(NS(=O)(=O)c1ccc2c(c1)OCCO2)C(=O)N(C)Cc1ccc(F)cc1 (centres undefined)	-1.2%	23.1µM*	-0.6	-6.4%	?	13µM*
CCN(C(=O)c1cc(Cl)ccc1Cl)C1CCS(=O)(=O)C1 (centres undefined)	5.1%	-3.5%	19.4	4.0%	0.0%	-6.3%
CC1Cc2ccccc2C[N+]1(C)CC(=O)c1ccc(I)cc1 (centres undefined)	.	10µM*	.	.	.	14.1µM*
Cc1cc(C)n(-c2ccc(C(=O)NCc3cccs3)cc2)n1	6.9%	-27.4%	?	21.2%	7.2%	?
O=C(Nc1ccc(Cl)cc1)Nc1ccc(N2CCOCC2)cc1	-0.6%	?	110.8	-8.8%	?	18.4µM*
COc1ccc(N2CCN(c3ccc(C(=O)O)cc3[N+](=O)[O-])CC2)cc1	10.9%	20.5%	-3.2	-2.8%	?	8.1%
COC(=O)c1ccc(CNC(=O)CN2C(=O)NC(Cc3ccccc3)(c3ccccc3)C2=O)cc1 (centres undefined)	-11.9%	?	?	-6.4%	.	?
O=C(NC1CC(=O)N(c2ccc(Cl)cc2)C1)C1CCCCC1 (centres undefined)	.	-12.2%	.	.	.	4.4%
CCCCCNC(=O)C(c1ccnc2ccccc12)n1c(=O)c(-c2ccccc2)nc2ccccc21 (centres undefined)	19.1%	?	29.7	17.8%	.	?
CCOC(=O)CNS(=O)(=O)c1ccc(S(=O)(=O)NC2CC2)cc1	9.7%	-1.8%	?	16.7%	-0.8%	1.8%
CSc1nnc2c(n1)OC(c1cccc(O)c1Cl)Nc1ccccc1-2 (centres undefined)	.	-9.7%	.	.	.	?
Cn1c(CNC(=O)c2ccco2)nnc1SCC(=O)Nc1ccc(Cl)cc1	?	-16.0%	-2.3	?	-5.2%	-26.4%
COc1ccc(OC)c(NC(=O)C(=O)NNC(=O)C23CC4CC(CC(C4)C2)C3)c1	-27.8%	?	.	?	29.1µM*	?
Nc1n[nH]c2cccc(Cl)c12	-1.3%	-8.8%	-25.9	-0.2%	8.4%	-13.1%
COc1ccc(Oc2ncc3nc(-c4cc(F)cc(F)c4)c(=O)n(C[C@H]4CCCO4)c3n2)cc1	.	?	.	.	.	-13.4%
CCOC(=O)c1c(NC(=O)Nc2ccccc2)sc(C)c1C	6.0%	?	-13.7	20.9%	?	?
COc1ccccc1NC(=O)c1sc2nc(N3CCOCC3)c3c(c2c1N)CCCC3	16.4%	?	i	5.0%	0.5%	?
CCOC(=O)c1c(C)[nH]c(C(=O)COC(=O)c2[nH]c(C)c(C(C)=O)c2C)c1C	5.2%	4.61µM*	24.8	-3.0%	?	5.17µM*
CCCOc1ccc(-c2nonc2NC(=O)COc2ccc(C)cc2)cc1OCCC	.	2.0%	.	.	.	-2.0%
Cc1[nH]n(-c2ccccc2)c(=O)c1/C=N/N1C(=O)c2ccc3c4c(ccc(c24)C1=O)CC3	?	?	-87.8*	?	-1.2%	18.4µM*
CC(=O)Nc1ccc(S(=O)(=O)/N=C2\C(=O)c3ccccc3C([O-])=C2n2cc[n+](-c3ccccn3)c2)cc1	-5.2%	3.66µM*	63.4	-16.3%	?	8.2µM*
SMILES	HT1080NT lethal	TDP1 cell CPT	IL-1B inflam inh	HT1080 IDH1KD tx	ELG1 repair inh	TDP1 cell noCPT
Cc1ccc(CN(Cc2ccco2)C(=O)COc2cccc(C)c2C)o1	.	16.4µM*	.	.	.	18.4µM*
Cc1onc(-c2ccccc2Cl)c1C(=O)N1CCN(c2cccc(Cl)c2)CC1	2.59µM*	1.64µM*	71.0	2.06µM*	?	1.46µM*
COc1ccc(CN2C(=O)C(CC(=O)NCc3ccco3)CC(C(=O)N3CCOCC3)=C2C)cc1 (centres undefined)	3.4%	10.8%	-13.4	4.0%	.	?
O=C(CSc1nc(-c2ccccc2)cs1)NC(=O)NCc1ccco1	-3.6%	-12.0%	0.0	-4.3%	18.4µM*	-13.0%
Cc1csc(C)[n+]1CCC1CCCCC1	.	?	.	.	.	12.6µM*
Cc1cc(C)cc(C(=O)NC(CC(N)=O)c2ccc(N3CCN(c4ccccc4)CC3)c([N+](=O)[O-])c2)c1 (centres undefined)	4.2%	?	-7.5	-2.7%	-6.9%	-21.1%
Cc1ccc(Nc2nc(NCc3ccco3)nc3nccnc23)cc1Cl	.	-19.6%	.	.	.	-20.3%
COC(=O)c1ccc(/C=N\NC(=O)c2c(C)nc3ccc(Cl)cn23)cc1	-10.7%	?	-4.1	-5.2%	?	10.3µM*
COc1ccccc1C1CC(=O)Oc2ccc(C(C)(C)C)cc21 (centres undefined)	3.7%	-1.6%	39.4	-0.3%	15.9%	-13.5%
COC(=O)c1ccccc1NC(=O)COC(=O)c1ccccc1N=Nc1ccc(N(C)C)cc1	-2.2%	16.4µM*	0.0	-4.7%	?	16.4µM*
COc1ccc(NC(=O)CSc2nc3sc(C)cc3c(=O)n2C)c(OC)c1	?	?	36.7	-12.6%	?	18.4µM*
COc1ccc(C(=O)CC(Nc2ccc([N+](=O)[O-])cc2)c2ccc(Cl)cc2)cc1 (centres undefined)	?	?	-52.7*	10µM*	16.4µM*	18.4µM*
O=C(CS(=O)(=O)c1ccccc1)Nc1nccs1	2.9%	-0.5%	12.2	5.5%	19.5%	-8.1%
Cc1c(NC(=O)c2ccc([N+](=O)[O-])o2)cccc1-c1nc2ncccc2o1	9.2µM*	18.4µM*	-103.1*	?	?	?
